Results: PubChem BioAssay (EPA / NIEHS)
Records with an inconclusive call do not appear. Some structures have more than one record in an assay (separate samples or runs), and their calls can disagree. Activity calls are given as the source filed them. The calls were made as follows: active = hit-call score of the fitted dose curve at least 0.9, where 1 is the maximum; inconclusive = response in the unintended direction; inactive = score below 0.9.

test system: not listed separately; assay: TOX21_p53_BLA_p2_viability: Viability Assessment in the Tox21 HCT-116 p53 Agonism Beta-lactamase Assay, Phase 2 (AID 2283591);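 also: compound exposure lasted 16 h at 37 °C; actives lower the ATP signal meaning cytotoxicity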
Outline: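 HCT116 p53-bla cells, 4000/well, dosed after 5 h plating (217-fold dilution of DMSO stocks) and incubated 16 h at 37C. Viability taken as cellular ATP by CellTiter-Glo luminescence after 30 min RT; signal loss marks cytotoxicity.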

SMILES | outcome
CSc1ccc(C(=O)c2[nH]c(=O)[nH]c2C)cc1 | inactive
CCOC(=O)O[C@]1(C(=O)COC(=O)CC)CC[C@H]2[C@@H]3CCC4=CC(=O)C=C[C@]4(C)[C@H]3[C@@H](O)C[C@@]21C | inactive
NS(=O)(=O)c1cc(C(=O)O)cc(N2CCCC2)c1Oc1ccccc1 | inactive
CC(=O)Nc1ccc(OC(C)=O)cc1 | inactive
OC[C@H]1O[C@@H](O[C@@H]2[C@@H](CO)O[C@](O)(CO)[C@H]2O)[C@H](O)[C@@H](O)[C@H]1O | inactive
CCOC(=O)CC(C)=O | inactive
CC1=C(C/C=C(\C)CCC[C@H](C)CCC[C@H](C)CCCC(C)C)C(=O)c2ccccc2C1=O | inactive
CC1(C)[C@@H](OC(=O)CCC(=O)O)CC[C@]2(C)[C@H]3C(=O)C=C4[C@@H]5C[C@@](C)(C(=O)O)CC[C@]5(C)CC[C@@]4(C)[C@]3(C)CC[C@@H]12 | inactive
OC(CN1CCCCC1)c1cc(-c2ccccc2)on1 (configuration not stated) | inactive
O=C1C=CCCC1 | inactive
CCCCCCCCCC#N | inactive
CC(O)Cn1cnc2c1c(=O)n(C)c(=O)n2C (configuration not stated) | inactive
CN1C(C)(C)CCCC1(C)C | inactive
Oc1ccc(-c2ccc(O)cc2)cc1 | inactive
CC(=O)O[C@H]1C[C@@H]2CC[C@@H]3[C@H](CC[C@@]4(C)[C@H]3C[C@H](N3CC[N+](C)(C)CC3)[C@@H]4OC(C)=O)[C@@]2(C)C[C@@H]1N1CC[N+](C)(C)CC1 | inactive
C[C@@H](CN(C)C)CN1c2ccccc2Sc2ccccc21 | inactive
CCC(O)C(C)(C)C (configuration not stated) | inactive
COC(=O)C(CN)c1c[nH]c2ccc(OC)cc12 (configuration not stated) | inactive
CC(C)CC(O)CC(C)C | inactive
CCc1ccc(C)cc1 | inactive
CC[N+](C)(CC)CCOC(=O)C(O)(c1ccccc1)C1CCCCC1 (configuration not stated) | inactive
CC(C)CNCC(C)C | inactive
CCOC(=O)COc1ccc2c(C)c(CCN(CC)CC)c(=O)oc2c1Cl | inactive
CCCCC(=O)N(C)C | inactive
CCCCCCCC/C=C\CCCCCCCCCCCC(=O)O | inactive
C[Si](C)(C)Cl | inactive

biological target: Cellular tumor antigen p53 (Homo sapiens) (UniProt P04637); assay: TOX21_p53_BLA_p2_ratio: Tox21 HCT-116 p53 Agonism Beta-lactamase Assay, Ratio, Phase 2 (AID 2283592)
Sequence (P04637 whole entry, looked up): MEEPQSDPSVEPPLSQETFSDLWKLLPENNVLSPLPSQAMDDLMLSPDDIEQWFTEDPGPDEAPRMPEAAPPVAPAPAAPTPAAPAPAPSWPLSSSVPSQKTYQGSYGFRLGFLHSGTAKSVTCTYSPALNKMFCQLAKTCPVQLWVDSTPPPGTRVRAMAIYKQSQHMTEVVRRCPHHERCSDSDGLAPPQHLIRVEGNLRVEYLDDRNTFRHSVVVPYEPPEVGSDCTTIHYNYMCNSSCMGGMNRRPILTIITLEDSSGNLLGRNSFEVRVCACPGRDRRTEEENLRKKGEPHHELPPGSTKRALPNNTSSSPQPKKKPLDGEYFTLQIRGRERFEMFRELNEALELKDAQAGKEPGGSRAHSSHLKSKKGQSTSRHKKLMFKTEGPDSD
Outline: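 HCT116 p53-bla; 4000 cells/well; 5 h pre-incubation; cpd in DMSO, 217-fold dilution; 16 h 37C/5% CO2; CCF4-AM 2 h RT; Ex 405, Em 460/530 ratio; DMSO = baseline; positive fitting direction.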

SMILES | outcome | AC50
O=[N+]([O-])c1ccc(F)c(Cl)c1 | inactive | 
Clc1ccnc(Cl)n1 | inactive | 
C=C(C)C(=O)OC(C)C | inactive | 
CCc1nn(CCCN2CCN(c3cccc(Cl)c3)CC2)c(=O)n1CCOc1ccccc1 | inactive | 
Nc1cc(C(=O)O)ccc1Cl | inactive | 
c1ccsc1 | inactive | 
COC(=O)C[C@](O)(CCCC(C)(C)O)C(=O)O[C@@H]1C(OC)=CC23CCCN2CCc2cc4c(cc2[C@H]13)OCO4 (some centres not stated) | inactive | 0.0202 µM (active)
COc1cc2c(cc1O)CCN[C@]21CS[C@@H]2c3c(OC(C)=O)c(C)c4c(c3[C@H](COC1=O)N1[C@@H]2[C@H]2c3c(cc(C)c(OC)c3O)C[C@@H]([C@@H]1O)N2C)OCO4 | inactive | 0.00174 µM (active)
COC(=O)C1=C(C)NC(C)=C(C(=O)OC)C1c1ccccc1[N+](=O)[O-] | inactive | 
C=CC(=O)OCC[N+](C)(C)C | inactive | 
CCCC(=O)Nc1c(I)cc(I)c(CC(CC)C(=O)O)c1I (configuration not stated) | inactive | 
COC1[C@@H](O[C@@H]2O[C@H](C)[C@@H](O[C@H]3C[C@@](C)(O)[C@H](OC(=O)CC(C)C)[C@H](C)O3)[C@H](N(C)C)[C@H]2O)[C@@H](CC=O)C[C@@H](C)[C@@H](O)/C=C/C=C/C[C@@H](C)OC(=O)C[C@H]1OC(C)=O (some centres not stated) | inactive | 
CC(C)(C)C1(O)CCN2CC3c4ccccc4CCc4cccc(c43)C2C1 (configuration not stated) | inactive | 
C[C@H](N)[C@H](O)c1cccc(O)c1 | inactive | 
